Test results published in PubChem BioAssay (NCATS).
Results filed as inconclusive are left out. Values without a mark were called inactive. Calls come from the whole dose curve; as a rule, active = well fitted cell-killing curve with a large enough effect; inconclusive = small, poorly fitted or top-dose-only effect, or effect the other way; inactive = no such curve, though single readings can be large or run the other way.

Assay: Cell Viability - LYMP2-005 (AID 967);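 note: plate controls were DMSO only for no effect and 92 µM tetraoctylammonium bromide control for full effect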
Conditions: LYMP2-005 lymphoblastoid cell viability; series mostly up to 92.2 µM; activity change, negative = viability loss: at the top concentration
Procedure, shortened: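 Steps: seed 2500 LYMP2-005 cells/well, incubate 5 h at 37 C, add compound, incubate 24 h at 37 C, add CellTiter-Glo, wait 30 min at RT, read luminescence. Concentration-response data fitted to Hill equation for AC50.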

| SMILES | activity change, negative = viability loss |
| --- | --- |
| Cc1ccccc1C=O | 12.7% |
| CNc1ccccc1 | -14.1% |
| CC1CCC2CC1C2(C)C (centres undefined) | -14.6% |
| CC(C)C=O | 0.128% |
| O=Cc1ccc(CO)o1 | -2.76% |
| O=[N+]([O-])c1ccccc1CCO | -0.479% |
| CC(CCl)OC(C)CCl (centres undefined) | 6.2% |
| CC=C(Cl)Cl | 2.32% |
| O=[N+]([O-])c1c(Cl)cc(Cl)cc1Cl | 2.87% |
| CCC(C)(C)C(=O)O | 4.22% |
| CCOC(C)(C)C | -25.5% |
| COCCOC(=O)c1ccccc1C(=O)OCCOC | -1.14% |
| Cc1nc2ccc(Cl)cc2[nH]1 | -2.73% |
| CC(O)COC(C)(C)C (centres undefined) | 40.7% |
| CCOCC(=O)O | -1.68% |
| CC(=O)c1ccccc1[N+](=O)[O-] | 12.4% |
| Cc1ccc(C(C)(C)C)cc1 | 3.41% |
| CC(C)N=C=NC(C)C | -0.667% |
| O=C(O)c1ccc(Cl)c(Cl)c1 | -15.5% |
